PubChem BioAssay (Tox21)
Results filed as inconclusive are left out. The source made the active and inactive calls. Calls follow the shape of the dose curve; as a rule, active = well fitted curve in the direction sought with a large enough effect in the repeat runs; inconclusive = weak or mixed curves; inactive = no such curve, though single readings can be large; an effect the other way counts as inactive or inconclusive.

Experiments:
[1] = Human pregnane X receptor (PXR) small molecule agonists, qHTS cell viability counter screen (AID 1346977); also: nearly all actives have a fitted effect of over 50% in size; also: potency is read from the fitted curve at half-maximal effect
In short: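 Readout is CellTiter-Fluor fluorescence from PXR-Luc HepG2 cells. Plated cells rested 5hr, then were treated with compounds for 24hr at 37C and 5% CO2, with reagent present during the last hour.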

[2] = Caspase-3/7 induction in HepG2 cells by small molecules, qHTS assay (AID 1346978); also: nearly all actives have a fitted effect of over 15% in size
In short: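 Wild-type HepG2 cells, 2,000/well, settled 5 hr at 37 C and 5% CO2, then compound-treated for 17 hr; caspase-3/7 activity read by luminescent Caspase-Glo 3/7 after 30 min at room temperature.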

[3] = Caspase-3/7 induction in CHO-K1 cells by small molecules, qHTS assay (AID 1346980); also: nearly all actives have a fitted effect of over 15% in size
In short: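 Wild-type CHO-K1 cells exposed to compounds for 17hr at 37 C, 5% CO2. Caspase-3/7 activity then measured by Caspase-Glo 3/7 luminescence after 30min at room temperature.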

[4] = Caspase-3/7 induction in HepG2 cells by small molecules, qHTS cell viability counter screen (AID 1346981); also: nearly all actives have a fitted effect of over 30% in size; also: potency is read from the fitted curve at half-maximal effect
In short: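 Steps: seed 2,000 HepG2 cells per well; incubate 5 hr at 37 C; pin-add compounds in DMSO; incubate 16 hr; add CellTiter-Fluor; after 1 hr at 37 C and 5% CO2, read fluorescence.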

[5] = molecular target: Nuclear receptor subfamily 1 group I member 2 (Homo sapiens) (UniProt O75469); test: Human pregnane X receptor (PXR) small molecule agonists, qHTS assay (AID 1346982); also: nearly all actives have a fitted effect of over 35% in size; also: potency is read from the fitted curve at half-maximal effect
In short: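 Agonist mode qHTS: PXR-Luc HepG2 cells plated 5 hr before DMSO-dissolved compounds were pinned in, cultured 24 hr at 37 C, 5% CO2; ONE-Glo luminescence readout.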

[6] = molecular target: Cytochrome P450 2D6 (Homo sapiens) (UniProt P10635); test: Cytochrome P450 Family 2 Subfamily D Member 6 (CYP2D6) small molecule antagonists: luciferase reporter qHTS assay (AID 1671196); also: nearly all actives have a fitted effect of over 50% in size; also: potency is read from the fitted curve at half-maximal effect
In short: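 P450-Glo format: CYP2D6 converts a proluciferin substrate to luciferin in an NADPH-driven reaction lasting 1 h at room temperature. Light output, proportional to CYP2D6 activity, reflects interference by test chemicals.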

[7] = molecular target: Nuclear receptor subfamily 1 group I member 2 (Rattus norvegicus) (UniProt Q9R1A7); test: Rat pregnane X receptor (rPXR) activation by small molecules, qHTS assay (AID 1346983); details: rPXR luciferase reporter cells, One-Glo luminescence, 24 h; max activation: stronger effect = higher value; also: nearly all actives have a fitted effect of over 20% in size
In short: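 Cell-based rPXR activation assay: rPXR cells, 2,000 per well, rested 5hr at 37 C, then exposed to compounds in DMSO for 24 hr at 37 C. Luciferase activity read by One-Glo luminescence after 30 min at room temperature.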

[8] = molecular target: Nuclear receptor subfamily 1 group I member 2 (Homo sapiens) (UniProt O75469); test: CYP3A4 induction through human pregnane X receptor (PXR) by small molecules, qHTS assay (AID 1346984); also: nearly all actives have a fitted effect of over 40% in size
In short: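 Steps: seed DPX-2 cells, 5 hr at 37C; pin-transfer compounds; 24 hr at 37C; add Luciferin-IPA (3uM final), 3 hr at 37C; add One-Glo, 30 min RT; read luminescence.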

[9] = molecular target: Nuclear receptor subfamily 1 group I member 2 (Homo sapiens) (UniProt O75469); test: Human pregnane X receptor (PXR) activation by small molecules, qHTS assay (AID 1346985); also: nearly all actives have a fitted effect of over 40% in size
In short: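 DPX-2 cells (HepG2 co-transfected with a PXR response element and a CYP3A4-promoter luciferase construct) were seeded at 2,000 per well, rested 5 hr at 37C, then exposed to DMSO-dissolved compounds for 24 hr. Activation was read as luciferase luminescence.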
% is scaled to controls: 0 for no effect and ±100 for the full control effect.

Sequence of Nuclear receptor subfamily 1 group I member 2 (Homo sapiens) (O75469 whole entry, looked up): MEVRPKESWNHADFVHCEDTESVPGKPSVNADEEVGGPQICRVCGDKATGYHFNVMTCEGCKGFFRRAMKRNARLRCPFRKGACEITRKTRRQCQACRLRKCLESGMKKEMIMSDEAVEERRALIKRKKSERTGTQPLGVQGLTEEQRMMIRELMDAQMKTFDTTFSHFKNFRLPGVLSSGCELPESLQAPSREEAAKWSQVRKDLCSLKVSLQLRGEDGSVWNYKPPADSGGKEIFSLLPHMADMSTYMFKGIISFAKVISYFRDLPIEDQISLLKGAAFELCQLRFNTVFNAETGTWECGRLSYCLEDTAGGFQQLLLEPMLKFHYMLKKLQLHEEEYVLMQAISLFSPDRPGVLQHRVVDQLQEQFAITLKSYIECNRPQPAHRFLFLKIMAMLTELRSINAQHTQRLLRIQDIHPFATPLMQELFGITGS
Sequence of Cytochrome P450 2D6 (Homo sapiens) (P10635 whole entry, looked up): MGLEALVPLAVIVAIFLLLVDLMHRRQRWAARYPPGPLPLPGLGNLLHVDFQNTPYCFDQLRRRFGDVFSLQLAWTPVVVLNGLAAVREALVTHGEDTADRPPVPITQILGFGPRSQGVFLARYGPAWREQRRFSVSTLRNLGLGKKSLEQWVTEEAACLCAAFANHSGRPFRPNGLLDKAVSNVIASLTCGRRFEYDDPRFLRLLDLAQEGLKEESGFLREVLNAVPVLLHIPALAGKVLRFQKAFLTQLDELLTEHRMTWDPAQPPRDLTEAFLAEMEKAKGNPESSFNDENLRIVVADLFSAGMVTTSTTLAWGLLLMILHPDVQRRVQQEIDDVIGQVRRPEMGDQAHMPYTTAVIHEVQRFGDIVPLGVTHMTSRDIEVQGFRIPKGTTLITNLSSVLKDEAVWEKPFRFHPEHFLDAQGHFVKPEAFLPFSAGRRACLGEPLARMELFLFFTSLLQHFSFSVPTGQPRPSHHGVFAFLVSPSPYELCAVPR
Sequence of Nuclear receptor subfamily 1 group I member 2 (Rattus norvegicus) (Q9R1A7 whole entry, looked up): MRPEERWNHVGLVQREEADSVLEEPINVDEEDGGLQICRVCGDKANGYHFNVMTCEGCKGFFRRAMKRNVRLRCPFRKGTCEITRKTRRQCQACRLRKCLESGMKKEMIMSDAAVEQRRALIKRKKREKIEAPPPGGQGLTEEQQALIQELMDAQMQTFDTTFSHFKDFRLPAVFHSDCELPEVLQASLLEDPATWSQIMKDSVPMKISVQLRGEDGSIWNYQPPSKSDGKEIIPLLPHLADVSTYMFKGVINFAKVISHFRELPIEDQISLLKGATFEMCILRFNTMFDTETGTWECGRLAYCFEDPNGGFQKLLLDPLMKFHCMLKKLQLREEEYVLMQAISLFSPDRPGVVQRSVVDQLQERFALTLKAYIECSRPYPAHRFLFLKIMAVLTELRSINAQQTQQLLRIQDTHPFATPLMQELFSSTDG

CN(C(=O)CCCOc1ccc2[nH]c(=O)ccc2c1)C1CCCCC1
active: Potency [5] 15 µM
inactive: Potency [1] | outcome [2] | Potency [3] | Potency [4] | Potency [6]

Oc1ccc(C(O)CNCCCCCCNCC(O)c2ccc(O)c(O)c2)cc1O (centres undefined)
inactive: Potency [1] | outcome [2] | Potency [3] | Potency [4] | Potency [5] | max activation [7] -3.6% | Potency [8]

CN(c1nccc(=O)[nH]1)C1CCN(c2nc3ccccc3n2Cc2ccc(F)cc2)CC1
active: Potency [6] 12.3 µM
inactive: Potency [1] | outcome [2] | Potency [3] | max activation [7] -3.1% | Potency [8]

O=C(O)[C@@H]1[C@H]2C[C@H]3c4[nH]c5ccccc5c4CCN3C[C@@H]2CC[C@@H]1O
inactive: Potency [1] | outcome [2] | Potency [3] | Potency [4] | Potency [5] | max activation [7] -0.311% | Potency [8]
active: Potency [6] 1.55 µM

Oc1ccc(Sc2ccc(O)cc2)cc1
inactive: Potency [1] | outcome [2] | Potency [3] | Potency [4]
active: Potency [5] 51 µM | Potency [6] 33.3 µM

NC(N)=N/N=C/c1c(Cl)cccc1Cl
inactive: outcome [2] | Potency [3] | Potency [5] | max activation [7] -2.41% | Potency [8]
active: Potency [1] 29.8 µM | Potency [4] 29.8 µM | Potency [6] 13.8 µM

C=C(C)C(=O)OCCOc1ccccc1
inactive: Potency [1] | outcome [2] | Potency [3] | Potency [4] | Potency [5] | Potency [6]

CCCCC(CC)COCCCN (centres undefined)
active: Potency [5] 60.4 µM | Potency [6] 12.5 µM
inactive: Potency [1] | outcome [2] | Potency [3] | Potency [4]

CC(=O)O[C@H]1C[C@@H]2CC[C@@H]3[C@H](CC[C@@]4(C)[C@H]3C[C@H]([N+]3(C)CCCCC3)[C@@H]4OC(C)=O)[C@@]2(C)C[C@@H]1N1CCCCC1
inactive: Potency [1] | outcome [2] | Potency [3] | Potency [4] | Potency [5] | max activation [7] -3.12% | Potency [8]

N#CCc1cccc(C(F)(F)F)c1
inactive: Potency [1] | outcome [2] | Potency [4] | Potency [5]

CCCCCOC(=O)c1ccc(O)cc1
active: Potency [6] 71.8 µM
inactive: Potency [1] | outcome [2] | Potency [3] | Potency [4]

CCN1CCC[C@H]1CNC(=O)c1c(OC)ccc(Br)c1OC
inactive: Potency [1] | outcome [2] | Potency [3] | Potency [4] | Potency [5] | max activation [7] 7.68% | Potency [8] | Potency [9]

CC(=O)c1ccc2c(c1)[C@H](NC(=O)c1ccc(F)cc1)[C@@H](O)C(C)(C)O2
active: Potency [6] 18.8 µM
inactive: Potency [1] | outcome [2] | Potency [3] | Potency [5]

Cc1ccc(C(=O)C(C)CN2CCCCC2)cc1 (centres undefined)
inactive: Potency [1] | outcome [2] | Potency [3] | Potency [5] | max activation [7] -1.62% | Potency [8]
active: Potency [6] 0.977 µM

CC(=O)N(CC(=O)N(C)C)c1ccccc1
inactive: Potency [1] | outcome [2] | Potency [3] | Potency [5] | Potency [6]

CC1(C)CCC(C)(C)c2cc(NC(=O)c3ccc(C(=O)O)cc3)ccc21
inactive: Potency [1] | outcome [2] | Potency [3] | Potency [5] | max activation [7] -8.01% | Potency [8] | Potency [6]

CCCCCc1ccc(N)cc1
active: Potency [6] 31.7 µM
inactive: Potency [1] | outcome [2] | Potency [3]

CCCCOC(=O)c1ccccc1C(=O)OCC(CC)CCCC (centres undefined)
inactive: Potency [1] | outcome [2] | Potency [3] | Potency [5]

c1ccc(CNCc2ccccc2)cc1
inactive: Potency [1] | outcome [2] | Potency [3] | Potency [4] | Potency [5]

NCCCN(CCO)CCO
inactive: Potency [1] | outcome [2] | Potency [4] | Potency [5]

CC(=O)/C=C/C1C(C)=CCCC1(C)C (centres undefined)
inactive: Potency [1] | outcome [2] | Potency [3] | Potency [4] | Potency [5] | Potency [6]

O=S(=O)(O)c1ccc(O)c2ncccc12
inactive: Potency [1] | outcome [2] | Potency [3] | Potency [5]

NC1CCN(c2nc3c(cc2F)c(=O)c(C(=O)O)cn3-c2ccc(F)cc2F)C1 (centres undefined)
inactive: Potency [1] | outcome [2] | Potency [3] | Potency [4] | max activation [7] -4.88% | Potency [6]

CC(=O)[C@@]1(O)CC[C@H]2[C@@H]3C[C@H](C)C4=CC(=O)CC[C@]4(C)[C@H]3CC[C@@]21C
inactive: Potency [1] | outcome [2] | Potency [3] | Potency [4]
active: Potency [6] 34.7 µM

C=CCCCCCC
inactive: Potency [1] | outcome [2] | Potency [3] | Potency [4] | Potency [5] | Potency [6]

CCOC(=S)SSC(=S)OCC
inactive: Potency [1] | outcome [2] | Potency [3] | Potency [4] | Potency [5] | max activation [7] -2.15% | Potency [8]

O=C(O)Cn1c(C(=O)Nc2nc(-c3ccccc3Cl)cs2)cc2ccccc21
inactive: Potency [1] | outcome [2] | Potency [3] | Potency [4] | max activation [7] -0.843% | Potency [8]
active: Potency [5] 26.6 µM
